# Rows were chosen to be rich in hits. Some 4.6% of all compounds tested hit in one or more screens of this group.
# USP8 block = inhibitors of human USP8 deubiquitinase. purified USP8, Ub-rhodamine cleavage fluorescence, 30 min. hit rate 4.2% among 47,000. inhibition, % at 20 µM. P40818. AID 1645853
# USP7 block = blocks human USP7 ubiquitin-rhodamine cleavage | Q93009 | purified USP7, Ub-rhodamine cleavage fluorescence | inhibition, % at 20 µM | hit rate 0.3% among 47,000
# Target sequence (Q93009 whole entry, looked up): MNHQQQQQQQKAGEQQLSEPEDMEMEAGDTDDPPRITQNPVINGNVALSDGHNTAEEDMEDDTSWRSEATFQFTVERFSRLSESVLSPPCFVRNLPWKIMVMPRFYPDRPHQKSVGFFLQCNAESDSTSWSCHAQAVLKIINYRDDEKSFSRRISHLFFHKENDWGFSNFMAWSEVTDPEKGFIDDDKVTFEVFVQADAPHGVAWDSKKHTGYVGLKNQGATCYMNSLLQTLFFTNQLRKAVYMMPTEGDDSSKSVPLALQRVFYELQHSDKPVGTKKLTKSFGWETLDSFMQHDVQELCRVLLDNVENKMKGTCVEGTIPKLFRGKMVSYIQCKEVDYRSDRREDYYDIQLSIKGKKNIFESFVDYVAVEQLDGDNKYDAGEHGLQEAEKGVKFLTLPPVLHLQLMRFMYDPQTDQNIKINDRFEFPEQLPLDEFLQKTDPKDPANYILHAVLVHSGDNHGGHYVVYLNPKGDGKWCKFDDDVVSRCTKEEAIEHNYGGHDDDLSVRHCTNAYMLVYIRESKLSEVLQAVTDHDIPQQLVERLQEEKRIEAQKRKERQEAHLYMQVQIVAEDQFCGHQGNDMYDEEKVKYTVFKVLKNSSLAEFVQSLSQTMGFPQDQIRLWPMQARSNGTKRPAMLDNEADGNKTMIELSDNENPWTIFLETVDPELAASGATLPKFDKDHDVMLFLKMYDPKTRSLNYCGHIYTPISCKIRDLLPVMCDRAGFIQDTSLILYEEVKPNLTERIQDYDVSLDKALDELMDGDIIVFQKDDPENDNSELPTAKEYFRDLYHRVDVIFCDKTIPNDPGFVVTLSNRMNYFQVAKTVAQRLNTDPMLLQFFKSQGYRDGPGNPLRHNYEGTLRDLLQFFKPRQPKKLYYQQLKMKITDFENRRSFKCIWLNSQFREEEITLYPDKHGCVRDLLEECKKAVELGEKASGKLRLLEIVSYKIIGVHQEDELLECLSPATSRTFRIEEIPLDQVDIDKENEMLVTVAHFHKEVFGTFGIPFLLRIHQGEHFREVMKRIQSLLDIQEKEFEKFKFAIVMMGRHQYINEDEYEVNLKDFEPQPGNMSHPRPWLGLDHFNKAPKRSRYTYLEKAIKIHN
# UCHL1 block = blocks human UCHL1 ubiquitin-rhodamine cleavage; P09936; purified UCHL1, Ub-rhodamine cleavage fluorescence; hit rate 0.2% among 47,000; inhibition, % at 20 µM
# USP10 block = blocks human USP10 ubiquitin-rhodamine cleavage. Q14694. purified USP10, Ub-rhodamine fluorescence, 60 min. inhibition, % at 20 µM. hit rate 1.1% among 47,000. AID 1645856
# An asterisk follows results filed as active; · = no result given. Rule as the data show it: active = inhibition above about 30%; inactive = the rest.
SMILES,USP8 block,USP7 block,UCHL1 block,USP10 block
Cc1ccc(NC(=O)c2cnc3ccccc3n2)cc1Cl,65*,-2,0,-2
Cc1ccccc1NC(=O)Cn1cc(S(=O)(=O)Cc2ccccc2)c2ccccc21,35*,20,6,7
Cc1ccccc1Oc1cncc(C2CCCN(C(=O)c3cnccn3)C2)n1 (configuration not stated),7,1,-1,0
COc1ccc(C2NC(=O)NC(C)=C2C(=O)OC2CCCC2)cc1OC (configuration not stated),35*,-5,-2,0
O=C(NCc1ccc2c(c1)OCO2)c1ccc(C2SCC(=O)N2Cc2ccco2)cc1 (configuration not stated),36*,7,5,7
NC(=O)C1CCN(CCOc2ccc(-c3[nH]ncc3-c3ccc(Cl)cc3)c(O)c2)CC1,77*,-2,0,-3
Cc1ccc(-n2nnnc2CNC(=O)NCc2ccc(Cl)cc2)cc1,0,-14,2,1
COc1cc(Cl)cc(CNC(C)C(=O)O)c1O (configuration not stated),66*,1,-2,-1
COc1ccc(CNC(=O)CCc2nnc3n(Cc4ccccc4Cl)c(=O)c4ccccc4n23)cc1,38*,7,9,14
CO/C1=C\C(C)=C/[C@@H](C)[C@@H](O)[C@@H](C)C/C(C)=C/C=C/[C@H](OC)[C@@H]([C@@H](C)[C@@H](O)[C@H](C)[C@@]2(O)C[C@@H](OC(=O)/C=C/C(N)=O)[C@H](C)[C@@H](C(C)C)O2)OC1=O,3,16,1,28
COc1ccc2c(c1)CC(C(=O)NCC1CCN(Cc3ccc(C)cc3)CC1)CO2 (configuration not stated),0,-2,1,-6
CCOC(=O)c1cc2c(ccn2C)n1CC(=O)N(Cc1ccc(Cl)cc1)c1ccccc1,57*,-60,-17,-7
Cc1ccc(S(=O)(=O)NCc2ccc(C(=O)NCCc3ccc(S(N)(=O)=O)cc3)cc2)cc1,63*,21,3,49*
COc1ccc(C)cc1NC(=O)C1CC(=O)Nc2nc(SCc3ccccc3)nn21 (configuration not stated),26,6,3,34*
O=C(COc1ncnc2sc3c(c12)CCCC3)Nc1ccc2c(c1)OCO2,30,11,-1,31*
O=C1Nc2cc(C(=O)N3CCCC3)ccc2NC1CS(=O)(=O)Cc1ccc(F)cc1Cl (configuration not stated),35*,-16,-4,-4
COc1ccc(-c2cc(-c3nnc(COC(=O)CC4CCCC4)o3)c3ccccc3n2)cc1OC,64*,9,4,-3
CC(C)N1CCn2cc(S(=O)(=O)NCc3ccc(F)cc3)cc2C1=O,3,6,1,-1
Cc1ccc(Sc2ncccc2C(=O)Nc2ccnn2Cc2cccnc2)cc1,-12,3,1,-2
CC(=O)c1ccc(NC(=O)CCn2c(=O)c3cccn3c3ccccc32)cc1,29,6,-2,22
O=c1cc(-c2ccc(O)c(O)c2)oc2cc(O)cc(O)c12,31*,11,25,36*
Cc1ccc(NCc2cc3c(-c4ccc(F)cc4)nn(-c4ccccc4)c3[nH]c2=O)cc1C,77*,17,1,6
CCc1nnc(-c2nnc(NCCOc3ccccc3OC)c3ccccc23)o1,66*,7,1,13
Cc1nc(N2CCC(C(=O)O)CC2)c2oc3ccccc3c2n1,3,1,0,2
COc1ccc2c(c1)c(=O)c(C(=O)c1ccc(Cl)cc1)cn2CC(=O)Nc1ccc(Cl)cc1,16,0,-4,-2
SMILES,USP8 block,USP7 block,UCHL1 block,USP10 block
O=C(CCCn1c(=O)c2ccccc2n(CC(=O)NCC2CCCO2)c1=O)NCc1ccc(F)cc1 (configuration not stated),1,-4,-5,-1
COc1ccc(-c2c(NC(=O)C3COc4ccccc4O3)n[nH]c2C)cc1OC (configuration not stated),18,-144,29,6
O=C(CCc1nc(-c2cnccn2)no1)N1CCc2ccccc2C1,57*,2,-1,4
Cc1cc(N2CCN(c3ncccn3)CC2)nc2ccc(NC(=O)Cn3nc([N+](=O)[O-])c(Br)c3C)cc12,30,10,7,33*
COc1ccc(S(=O)(=O)N2CCOCC2)cc1NC(=O)C1Cc2ccccc2CN1C(=O)c1ccco1 (configuration not stated),49*,-11,-7,-5
COc1cccc(CNc2ccc(-c3nc(-c4ccccc4)no3)nn2)c1,76*,24,3,12
COc1ccc(C2=Nc3ncnn3C2=NCc2ccccc2)cc1,4,2,-1,1
O=C1C=C(O)c2c(O)cc(O)cc2C1=O,82*,85*,94*,79*
CCOc1ccccc1NC(=O)CN1C(=O)c2cccc3cccc1c23,68*,9,-1,26
Cc1cc(C)cc(NC(=O)NCCn2cnc3cc(C(=O)N4CCCC4)ccc32)c1,6,2,1,-2

# Bioassay records (PubChem)
